About 83,000 compounds went through this panel and 20% of them were active in at least one assay; those are over-represented in the sample as a whole.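 Cell lines were cultured in 96-well plates, exposed to a single compound concentration, and assessed for percent growth 48 hours later.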 A number with no mark means an inactive call. Active and inactive are the calls of the source. Rule for the calls: active = growth percent below 10; inactive = the rest.
What follows are molecules tested on IGROV1 ovarian (assay: NCI-60 one-dose screen, 48 h (100 = growth as untreated, 0 = no growth, -100 = all killed)). Details: 10 µM unless noted.

| Compound | growth |
| --- | --- |
| O=P(O)(O)OCC1OC(n2cnc3c(NCc4ccco4)ncnc32)C(O)C1O (centres undefined) | -36.4% (active) |
| C=CN(C(=O)N1CCN(c2cc3c(cc2F)c(=O)c(C(=O)O)cn3C2CC2)CC1)c1nc(-c2ccc(OC)cc2)cs1 | 39.6% |
| CC(=O)Oc1ccc(OC(C)=O)c2ccccc12 | 68.5% |
| O=C1c2ccccc2C(=O)c2c1cc1c(c2[N+](=O)[O-])OCO1 | 5.43% (active) |
| Cc1cccc2c1C[C@@]1(C2=O)C(c2ccc(C(C)(C)C)cc2)=NOS1=O (some centres undefined) | 64.5% |
| COc1cccc(Nc2ncnc3cc(NC(=O)CCl)ccc23)c1 | -64.7% (active) |
| NC(N)=NS(=O)(=O)c1ccc(NC2=C(I)C(=O)c3ncccc3C2=O)cc1 | 97.5% |
| Cc1c(CN)cc(-c2ccc(Cl)cc2)n1-c1ccccc1 | 48.1% |
| O=C1Nc2ccccc2C1(c1c[nH]c2ccccc12)c1c[nH]c2ccccc12 | 8.3% (active) |
| CCn1c(-c2cc3c([nH]c4ccccc43)c(-c3cccc(O)c3)n2)n[nH]c1=S | 53.7% |
| CCN(CC)c1ccc(/C=N/NC(=O)Cc2ccc(Nc3ccnc(C(F)(F)F)c3)cc2)c(O)c1 | 25.1% |
| COc1ccc2c(c1)c(-c1nc(-c3c[nH]c4ncccc34)cs1)cn2CCCN1CCOCC1 | 22.9% |
| CNC(C)[C@H]1CCC2C3CC=C4C(=O)[C@@H](NC(=O)C=C(C)C)CC[C@]4(C)C3CC[C@@]21C (some centres undefined) | 9.81% (active) |
| CN(Cc1ccccc1)c1nc(Cl)c(C2CC(c3ccccc3)=NN2c2ccccc2)s1 (centres undefined) | 97.2% |
| N#CC1=C(N)Oc2ccc3ccccc3c2C1c1ccc([N+](=O)[O-])cc1 (centres undefined) | 50.6% |
| COc1ccc(C(=O)Cn2c(C(=O)c3ccc(OC)cc3)nc3ccccc32)cc1 | 26.9% |
| CC1C(/C=N/NC(N)=S)C(C#N)(C#N)C1(C#N)C#N (centres undefined) | 109% |
| O=C(Cc1ccc(/C=C/C(=O)c2ncc[nH]2)cc1)Nc1cc(C(F)(F)F)cc(C(F)(F)F)c1 | 84.4% |

| Compound | growth |
| --- | --- |
| CCN1C(=O)N(CC)C2C1NN=c1s/c(=C\c3ccc(C(F)(F)F)cc3)c(=O)n12 (centres undefined) | 18.7% |
| Cc1nn(-c2ccccc2)c(N)c1N=C1NC(=O)/C(=C/c2ccc(Br)cc2)S1 | 99.6% |
| O=C(c1c[nH]c2ccccc12)c1n[nH]c(=S)n1-c1cccc(Br)c1 | 60.6% |
| Cc1ccc(/C=C/C(=O)Nc2ncc(Cc3ccc(F)cc3)s2)o1 | 54.1% |
| O=C1/C(=C\c2cccc3nccnc23)SC(=S)N1CCc1ccc(O)cc1 | 95.4% |
| COc1cccc(/C=C/C(=O)c2cccc(Nc3nc(Nc4ccccc4)nc(Nc4ccccc4)n3)c2)c1 | 77.5% |
| C=C1C(=O)O[C@H]2[C@H]1CC/C(COC(=O)c1cc3cc(Cl)ccc3[nH]1)=C\CC[C@@]1(C)O[C@@H]21 | -82.7% (active) |
| COc1ccc(Cn2cc(C(=O)N=Nc3c(O)[nH]c4c(C)cccc34)nn2)cc1 | 84.8% |
| NC(=O)c1cnc(Nc2cccc(N)c2)nc1NCCCNC(=O)C1CCC1 | 65.8% |
| CC1=C2[C@@H](CC1)[C@]1(C)O[C@@](C3CCCCC3)(C[C@H]1OC(=O)CO)[C@H]2OC(=O)/C=C/c1ccccc1 | 85.1% |
| O=C(Nc1cnc(Nc2ccc(N3CCOCC3)nc2)nc1Oc1ccc(C(F)(F)F)cc1)c1ccncc1 | 94% |
| Cc1c2cccnc2c(C)c2c1c1cc(CO)ccc1n2C | 4.27% (active) |
| CCN1CCN(CC(=O)Nc2ccc(-c3cn4c(n3)sc3cc(Oc5ccnc(C(=O)NC)c5)ccc34)cc2)CC1 | 84.8% |
| COc1cc(OC)c2sc(-c3ccc(-n4cncc4-c4cc(OC)c(OC)c(OC)c4)cc3)nc2c1 | 63.9% |
| Ic1ccccc1I | 99.8% |
| CCC1S/C(=N\N=C(\C)c2cc3cc(Cl)ccc3o2)N(c2ccccc2)C1=O (centres undefined) | 671% |
| CN(CCCNC(=O)CCOCCOCCOCCNC(=O)Cc1ccc2ccc3cccc4ccc1c2c34)CCCNc1cc(-c2ccc3ccccc3c2)nc2ccccc12 | -43.8% (active) |

What follows are molecules tested on OVCAR-3 ovarian in the same assay as above. Details: 10 µM unless noted.

| Compound | growth |
| --- | --- |
| CC1(C)[C@@H](O[C@@H]2OC[C@@H](O[C@@H]3O[C@H](CO)[C@@H](O)[C@H](O)[C@H]3O[C@@H]3OC[C@@H](O)[C@H](O)[C@H]3O)[C@H](O)[C@H]2O[C@@H]2O[C@H](CO)[C@@H](O)[C@H](O)[C@H]2O)CC[C@]2(C)[C@H]3CC[C@]45OC[C@@]6(CC[C@](C)(C=O)C[C@H]64)[C@H](O)C[C@@]5(C)[C@]3(C)CC[C@@H]12 | -72.6% (active) |
| O=C(CCl)NNc1nccc(Nc2ccc(S(=O)(=O)Nc3ccncc3)cc2)n1 | 24.2% |
| CS(=O)(=O)Nc1cc(-c2ccc3ncc(C#N)c(Nc4ccc(F)c(Cl)c4)c3c2)cnc1Cl | -19.3% (active) |
| Cc1[nH]c(C2CC(c3ccc(C(F)(F)F)c(F)c3)=NN2c2ccccc2)c(C)c1C(=O)NCC(F)(F)F (centres undefined) | 98.2% |
| O=P(O)(O)OCC1OC(n2cnc3c(NCc4ccco4)ncnc32)C(O)C1O (centres undefined) | -72% (active) |
| C=CN(C(=O)N1CCN(c2cc3c(cc2F)c(=O)c(C(=O)O)cn3C2CC2)CC1)c1nc(-c2ccc(OC)cc2)cs1 | 13.7% |
| CC(=O)Oc1ccc(OC(C)=O)c2ccccc12 | 59.7% |
| O=C1c2ccccc2C(=O)c2c1cc1c(c2[N+](=O)[O-])OCO1 | -20.9% (active) |
| Cc1cccc2c1C[C@@]1(C2=O)C(c2ccc(C(C)(C)C)cc2)=NOS1=O (some centres undefined) | 92.1% |
| NC(N)=NS(=O)(=O)c1ccc(NC2=C(I)C(=O)c3ncccc3C2=O)cc1 | 95.3% |
| Cc1c(CN)cc(-c2ccc(Cl)cc2)n1-c1ccccc1 | 106% |
| O=C1Nc2ccccc2C1(c1c[nH]c2ccccc12)c1c[nH]c2ccccc12 | -47.2% (active) |
| CCn1c(-c2cc3c([nH]c4ccccc43)c(-c3cccc(O)c3)n2)n[nH]c1=S | 28.9% |
| COc1ccc2c(c1)c(-c1nc(-c3c[nH]c4ncccc34)cs1)cn2CCCN1CCOCC1 | 44% |
| CNC(C)[C@H]1CCC2C3CC=C4C(=O)[C@@H](NC(=O)C=C(C)C)CC[C@]4(C)C3CC[C@@]21C (some centres undefined) | -14% (active) |
| CN(Cc1ccccc1)c1nc(Cl)c(C2CC(c3ccccc3)=NN2c2ccccc2)s1 (centres undefined) | 105% |
| N#CC1=C(N)Oc2ccc3ccccc3c2C1c1ccc([N+](=O)[O-])cc1 (centres undefined) | 79.4% |

| Compound | growth |
| --- | --- |
| COc1ccc(C(=O)Cn2c(C(=O)c3ccc(OC)cc3)nc3ccccc32)cc1 | -10.4% (active) |
| CC1C(/C=N/NC(N)=S)C(C#N)(C#N)C1(C#N)C#N (centres undefined) | 107% |
| O=C(Cc1ccc(/C=C/C(=O)c2ncc[nH]2)cc1)Nc1cc(C(F)(F)F)cc(C(F)(F)F)c1 | 59.3% |
| CCOC(=O)c1ccccc1-c1c2ccc(=[N+](C)C)cc-2oc2cc(N(C)C)ccc12 | 11.1% |
| CCN1C(=O)N(CC)C2C1NN=c1s/c(=C\c3ccc(C(F)(F)F)cc3)c(=O)n12 (centres undefined) | 3.24% (active) |
| Cc1nn(-c2ccccc2)c(N)c1N=C1NC(=O)/C(=C/c2ccc(Br)cc2)S1 | 72% |
| O=C(c1c[nH]c2ccccc12)c1n[nH]c(=S)n1-c1cccc(Br)c1 | 86.4% |
| Cc1ccc(/C=C/C(=O)Nc2ncc(Cc3ccc(F)cc3)s2)o1 | 36.9% |
| COc1cccc(/C=C/C(=O)c2cccc(Nc3nc(Nc4ccccc4)nc(Nc4ccccc4)n3)c2)c1 | 76.6% |
| C=C1C(=O)O[C@H]2[C@H]1CC/C(COC(=O)c1cc3cc(Cl)ccc3[nH]1)=C\CC[C@@]1(C)O[C@@H]21 | -91.3% (active) |
| NC(=O)c1cnc(Nc2cccc(N)c2)nc1NCCCNC(=O)C1CCC1 | 82.6% |
| O=C(Nc1cnc(Nc2ccc(N3CCOCC3)nc2)nc1Oc1ccc(C(F)(F)F)cc1)c1ccncc1 | 85% |
| CCN1CCN(CC(=O)Nc2ccc(-c3cn4c(n3)sc3cc(Oc5ccnc(C(=O)NC)c5)ccc34)cc2)CC1 | 88.8% |
| COc1cc(OC)c2sc(-c3ccc(-n4cncc4-c4cc(OC)c(OC)c(OC)c4)cc3)nc2c1 | 35.1% |
| Ic1ccccc1I | 110% |
| CCC1S/C(=N\N=C(\C)c2cc3cc(Cl)ccc3o2)N(c2ccccc2)C1=O (centres undefined) | 75.5% |
| CN(CCCNC(=O)CCOCCOCCOCCNC(=O)Cc1ccc2ccc3cccc4ccc1c2c34)CCCNc1cc(-c2ccc3ccccc3c2)nc2ccccc12 | -92% (active) |

— PubChem BioAssay (NCI)
